Measurements as given in PubChem BioAssay AID1063 (University of Pittsburgh Molecular Library Screening Center, 2008).
Among all 200,000 compounds or so, about 18,000 (9%) were called active. What follows is part of a selection rich in actives, with near analogues and random picks from the rest. A number with no mark means an inactive call. Rule as the data show it: active = inhibition above about 50%; inactive = the rest.

Assay: antileishmanial activity against promastigotes – primary screen (AID 1063);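 also: promastigotes grown with compound for 44 hours at 28 °C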
Conditions: Leishmania major promastigotes, resazurin fluorescence viability; at 10 µM; stronger effect = higher value

| SMILES | inhibition |
| --- | --- |
| COc1ccc(CN(C)C(C)C(=O)NC2CCCc3ccccc32)cc1 (configuration not stated) | 10% |
| COc1ccc(N2CCN(C(=O)COc3ccc4c(C)cc(=O)oc4c3)CC2)cc1 | 1.16% |
| Oc1ccc(-c2nncn2-c2ccccc2)cc1 | -8.74% |
| CCC(=O)N(Cc1cc2cc(OC)ccc2[nH]c1=O)c1ccccc1C | 3.53% |
| CCN(CC)S(=O)(=O)c1ccc(N2CCOCC2)c(NC(=O)C2COc3ccccc3O2)c1 (configuration not stated) | 26.2% |
| CCOC(=O)C1=C(c2ccc(OC)cc2)C(=O)c2ccccc2C1=O | 101% (active) |
| Fc1ccccc1N=C1Nc2cccc3cccc1c23 | 8.76% |
| Cc1ccsc1C(=O)N/N=C/c1ccc([N+](=O)[O-])cc1 | -8.42% |
| CNC(=S)N/N=C/c1ccc(N2CCOCC2)s1 | 90.2% (active) |
| Cc1cc(NC(=O)CSc2nc3cc(Cl)ccc3c(=O)n2Cc2ccco2)no1 | 4.4% |
| CCC(=O)/C=C1\Sc2ccccc2N1CC | 3.43% |
| c1ccc(Nc2nc(N3CCOCC3)c3ccccc3n2)cc1 | 79.3% (active) |
| CCOc1cccc(NC(=O)C2CCCN(S(=O)(=O)c3ccc(OC)cc3)C2)c1 (configuration not stated) | 30.8% |
| O=C(CN(C(=O)c1csnn1)c1cccc(F)c1)NCc1ccc(F)cc1 | -3.27% |
| CCn1cc(C(=O)NCC2CCCO2)c(=O)c2cc(S(=O)(=O)N3CCCCC3)ccc21 (configuration not stated) | 10.9% |
| O=C(CC1SCCNC1=O)Nc1ccc(Cl)cc1 (configuration not stated) | -5.68% |
| Cc1cc(C)n(-c2ccc3nncn3n2)n1 | -5.45% |
| COc1ccc(-n2cnc3cc(NCc4ccco4)ccc32)cc1 | 90.2% (active) |
| Cc1nc(N2CCC(C)CC2)c2c(C)c(C(=O)Nc3cc(F)ccc3C)sc2n1 | 72.2% (active) |
| O=C(CN(CC1CCCO1)C(=O)CNS(=O)(=O)c1ccc(F)cc1)NCc1ccco1 (configuration not stated) | -10% |
| CSc1nc2c(c(=O)[nH]1)C(c1cccc(Cl)c1Cl)CC(=O)N2 (configuration not stated) | -5.68% |
| COc1ccc(CC(=O)N/N=C(\C)c2ccccn2)cc1 | 75.9% (active) |
| COc1ccc(S(=O)(=O)N(C)CC(=O)N2CCCC2)cc1Cl | -0.12% |
| COc1cc2c(cc1OC)C(c1ccc(C)o1)CC(=O)N2 (configuration not stated) | -5.73% |

| SMILES | inhibition |
| --- | --- |
| O=C(/C=C/c1ccccc1)N/C(=C/c1ccccc1)C(=O)Nc1ccccc1O | 5.36% |
| CCC(C)(C)NC(=O)CN(Cc1cccs1)C(=O)CNS(=O)(=O)c1ccc(F)cc1 | -4.43% |
| OC(c1nnc(-c2ccccc2)o1)c1cccs1 (configuration not stated) | 0.18% |
| COCCn1nnnc1C(c1cc2ccc(OC)cc2[nH]c1=O)N1CCc2ccccc2C1 (configuration not stated) | 5.04% |
| COc1ccc(OC)c(NC(=O)CSc2nc3cccnc3n2C)c1 | -3.05% |
| COC(=O)CNC(=O)c1ccccc1[N+](=O)[O-] | -1.1% |
| N#CC1=C(SCc2ccccc2)NC(=O)C(C#N)C12CCCC2 (configuration not stated) | -9.59% |
| C1CC1Cc1noc(CN2CCN(CC3CC3)CC2)n1 | 15.8% |
| O=C(NCc1cccs1)c1cc(-c2ccccn2)nc2ccc(Br)cc12 | -5.05% |
| Cc1ccccc1-c1n[nH]c(=S)n1C | -18.2% |
| OCCC1CN(Cc2cccn2-c2nccs2)CCN1CCc1ccccc1 (configuration not stated) | 11.3% |
| Cc1ccc(NC(=O)c2cc([N+](=O)[O-])ccc2Cl)c(O)c1 | 15.1% |
| CN(CCc1cn[nH]c1)C(=O)CC1C(=O)NCCN1Cc1cccc(Oc2ccccc2)c1 (configuration not stated) | 0.64% |
| CONc1nc2nonc2nc1NOC | -1.47% |
| O=C(NCc1cccnc1)c1nc(-c2cccs2)no1 | 4.89% |
| CCCN(CC(=O)Nc1ccc(C(N)=O)cc1)CC(=O)Nc1ccccc1C | 7.98% |
| CC(CNc1ccc([N+](=O)[O-])c2cccnc12)Nc1c([N+](=O)[O-])cc(C(F)(F)F)cc1[N+](=O)[O-] (configuration not stated) | 76.9% (active) |
| Cc1cc(C(=O)N/N=C/c2cc([N+](=O)[O-])cc(C)c2O)n[nH]1 | 80.3% (active) |
| O=[N+]([O-])c1c(NCCO)cc(Sc2nc3ccccc3s2)c2nonc12 | 61.2% (active) |
| Cn1cc(S(=O)(=O)N2CCC(Cc3ccccc3)CC2)c(=O)n(C)c1=O | -5.82% |
| O=C(CSc1nc2ccc(Nc3nc(N4CCOCC4)nc(N4CCOCC4)n3)cc2s1)NCc1ccco1 | 66% (active) |
| CC(=O)Nc1ccc(NC(=O)C(C)n2c3ccccc3c3nc(=O)cc(C)n32)cc1 (configuration not stated) | 2.66% |
| CS(=O)(=O)c1sc2nc(-c3ccccc3)cc(-c3ccccc3)c2c1N | 3.87% |
